Measurements as given in PubChem BioAssay (NCI).
Where “and” joins values, the source holds several entries; their conditions need not be identical. Equal values may be shown once. This is part of a sample that, as a whole, favours compounds with a hit. Of some 83,000 tested, about 20% had one in any assay.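 Percent growth is the endpoint: 0 to 100 indicates growth inhibition (40 means 60% inhibition), 0 means no net growth, and negative values indicate cell death.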 Calls of active or inactive are those of the source.

test system: NCI-H522 lung; test: NCI-60 one-dose screen, 48 h (100 = growth as untreated, 0 = no growth, -100 = all killed); conditions: 10 µM unless noted
Protocol: Growth inhibition of the NCI-H522 human Non-Small Cell Lung tumor cell line is measured as a screen for anti-cancer activity. Cells are grown in 96 well plates and exposed to the test compound for 48 hours. Compounds are tested at a single concentration, which is 10^-5 M for most compounds. The reported endpoint is percent growth (GI% or GIPRCNT), where numbers from 0 - 100% represent growth inhibition, and numbers from -100% - 0 represent cell death. For example, a value of 40 represents 60% growth inhibition. A value of 0 means no net growth occurred over the course of the experiment. A value of -40 indicates 40% of cells at the beginning of the experiment died by the end of the experiment. A value of -100 means all cells are dead at the end of the experiment.
NCI-60 Human Tumor Cell Lines Screen was performed using the standard one-dose NCI protocol, which is described in more detail at https://dtp.cancer.gov/discovery_development/nci-60/default.htm.
Compounds with GIPRCNT values below 10 were considered active. Activity score was based on GIPRCNT using the following formula: […]
Score is 0 for GIPRCNT values of 100 or above, 50 for GIPRCNT values of 0, and 100 for GIPRCNT values of -100.

Question: Which growth does the source give for `C/C(=C\c1ccn(-c2ccc(N)cc2F)n1)[C@@H]1C[C@@H]2O[C@]2(C)CCC[C@H](C)[C@H](O)[C@@H](C)C(=O)C(C)(C)[C@@H](O)CC(=O)O1` here?
Answer: 10.2% (inactive)

Question: For `CCCCCCCCCCCCCCCC[N+](C)(C)Cc1ccccc1`, which growth is on record?
Answer: 4.46% (active) and -58.2% (active)

Question: How did the growth turn out when `CC(C)CCC1C(=O)NC(=O)NC1=O` was run?
Answer: 79.4% (inactive)

Question: `COc1c(O)cc2c(c1OC)-c1ccc(SC)c(=O)cc1C(NC(C)=O)CC2` (stereo not given) was tested. Which growth did it give?
Answer: -46.8% (active)

Question: Which growth does the source give for `Cc1cc(N(CCCl)CCCl)ccc1/C=N\NC(=O)c1cccnc1` here?
Answer: 82.3% (inactive) and 105% (inactive)

Question: With `C[C@]12CCc3sc(Nc4ccc(O)cc4)nc3C1=CC[C@@H]1[C@@H]2CC[C@]2(C)C(=O)CC[C@@H]12` as the compound, how does the growth read?
Answer: -55.2% (active)

Question: How did the growth turn out when `COC12CC3(C)C(C4=CC(=O)OC4)CCC3(O)C3CCC4=CC(=O)CCC4(CO1)C32` (stereo not given) was run?
Answer: 14.7% (inactive)

Question: Which growth does the source give for `C(=NC1CCCCC1)=NC1CCCCC1` here?
Answer: 91.8% (inactive) and 85.2% (inactive)

Question: How did the growth turn out when `Oc1ccccc1C=NCCN=Cc1ccccc1O.[Fe]` was run?
Answer: 47.5% (inactive)

Question: With `CCOC(=O)c1ccccc1C(=O)OCC` as the compound, how does the growth read?
Answer: 61.1% (inactive)

Question: How did the growth turn out when `Cc1ccc(N2CCN(CCC#N)CC2)cc1` was run?
Answer: 84.6% (inactive)

Question: Which growth does the source give for `COc1ccc(N)cc1OC` here?
Answer: 103% (inactive)

Question: With `[N-]=[N+]=CC(=O)CCC(=O)C=[N+]=[N-]` as the compound, how does the growth read?
Answer: 110% (inactive)

Question: How did the growth turn out when `Cc1nnc([S-])o1.[Au+].c1ccc([PH+](c2ccccc2)c2ccccc2)cc1` was run?
Answer: -81.1% (active)

Question: Which growth does the source give for `CNC(=O)O/N=C(\SC)C(=O)N(C)C` here?
Answer: 77.5% (inactive)

Question: `Cc1c2ccncc2c(C)c2c1[nH]c1ccccc12` was tested. Which growth did it give?
Answer: -50.6% (active)

Question: `NC(=O)c1c(Br)c(Br)c(Br)c(Br)c1C(=O)O` (tested in a mixture with another compound) was tested. Which growth did it give?
Answer: 93% (inactive) and 99.3% (inactive)

Question: For `O=C1c2ccccc2C(=O)N1N1CC1c1ccccc1` (stereo not given), which growth is on record?
Answer: 85.9% (inactive)

Question: With `C[C@]12CC[C@H]3[C@@H](CC=C4c5nc(N)sc5CC[C@@]43C)[C@@H]1CC[C@@H]2O` as the compound, how does the growth read?
Answer: 89.7% (inactive)

Question: With `Nc1nc(=S)nc(N)[nH]1` as the compound, how does the growth read?
Answer: 75.5% (inactive)

Question: `Cc1cc(NC(=O)NCCCOc2ccc(N3C(N)=NC(N)=NC3(C)C)cc2Cl)ccc1S(=O)(=O)F` was tested. Which growth did it give?
Answer: 7.9% (active)

Question: `CC(Oc1ccc(-c2ccccc2)cc1)C(=O)O` (stereo not given) was tested. Which growth did it give?
Answer: 99.8% (inactive)

Question: With `C[C@]12CCc3sc(Nc4ccc(F)cc4)nc3C1=CC[C@@H]1[C@@H]2CC[C@]2(C)C(=O)CC[C@@H]12` as the compound, how does the growth read?
Answer: 62% (inactive)

Question: How did the growth turn out when `Nc1ccc(P(=O)(O)O)cc1` was run?
Answer: 111% (inactive) and 88.8% (inactive)

Question: How did the growth turn out when `CC(=O)Nc1nc2c(s1)C1=CC[C@H]3[C@@H]4CC[C@H](OC(C)=O)[C@@]4(C)CC[C@@H]3[C@@]1(C)CC2` was run?
Answer: 39.3% (inactive)

Question: Which growth does the source give for `C=CC[PH+](c1ccccc1)c1ccccc1.C=CC[PH+](c1ccccc1)c1ccccc1.[Pt+2].[S-]c1ncccn1.[S-]c1ncccn1` here?
Answer: -46.1% (active)

Question: How did the growth turn out when `CCCCS(=O)(=O)Cl` was run?
Answer: 99.8% (inactive)

Question: `COC(=O)[C@@H](C)C[C@H](Cc1ccccc1)NC(=O)c1cccc([C@@H](C[C@H](C(C)C)N(C)C(=O)[C@@H](NC(=O)[C@H]2CCCCN2C)C2CC2)OC(C)=O)n1` was tested. Which growth did it give?
Answer: -11.3% (active)

Question: Which growth does the source give for `CN(C)C(=S)SSC(=S)N(C)C` here?
Answer: 25.3% (inactive) and 24.4% (inactive)

Question: `Oc1ccccc1C=NCCN=Cc1ccccc1O` was tested. Which growth did it give?
Answer: 92.3% (inactive)

Question: How did the growth turn out when `O=P(O)(Nc1ccccc1)Nc1ccccc1` was run?
Answer: 85.6% (inactive)

Question: For `CC[C@@H](C)C(=O)O[C@H]1[C@H](O)[C@H]2[C@@H](CN3C[C@@H](C)CC[C@H]3[C@@]2(C)O)[C@@H]2C[C@]34O[C@]5(O)[C@@H](OC(=O)[C@@](C)(O)CC)CC[C@@]3(C)[C@@H]5[C@@H](OC(C)=O)[C@@H](OC(C)=O)[C@H]4[C@@]21O`, which growth is on record?
Answer: 100% (inactive)

Question: For `CC1(C)N=C(N)N=C(N)N1c1ccc(CCC(=O)Nc2ccc(S(=O)(=O)F)cc2)cc1`, which growth is on record?
Answer: 23.6% (inactive)

Question: `O=C(NCCCN1CC1)Nc1cccc2ccccc12` was tested. Which growth did it give?
Answer: 108% (inactive) and 79.1% (inactive)

Question: Which growth does the source give for `CC[PH+](CC)CC.O=COC1OC([S-])C(OC=O)C(OC=O)C1OC=O.[Au+]` (stereo not given) here?
Answer: -75% (active)

Question: With `C/C(=C\c1ccn(-c2ccc(N)c(C(F)(F)F)c2)n1)[C@@H]1C[C@@H]2O[C@]2(C)CCC[C@H](C)[C@H](O)[C@@H](C)C(=O)C(C)(C)[C@@H](O)CC(=O)O1` as the compound, how does the growth read?
Answer: 30.3% (inactive)

Question: For `Cc1cc(C(C)(C)C)ccc1O`, which growth is on record?
Answer: 102% (inactive)

Question: For `Clc1ccc(COC(Cn2ccnc2)c2ccc(Cl)cc2Cl)c(Cl)c1` (stereo not given), which growth is on record?
Answer: 39% (inactive) and 41.5% (inactive)

Question: How did the growth turn out when `CO[C@@H]([CH2][Hg][O]C(=O)c1ccccc1)[C@@H]([CH2][Hg][O]C(=O)c1ccccc1)OC` was run?
Answer: -53.9% (active)

Question: Which growth does the source give for `N#CCC(=O)c1ccccc1` here?
Answer: 102% (inactive)
